Rab9 prom act: qHTS Assay for Rab9 Promoter Activators; Huh7 Rab9 promoter-luciferase reporter, luminescence, 24 h; Potency, µM (top dose mostly 9.22 µM), without a hit: top-dose activation, negative = inhibition, actives largely listed as activators; 2.8% of 320,000 active; AID 485297, 2010; also: % of control where 0% means no effect; nearly all actives have a fitted effect of over 60% in size
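Huh7 cells stably carrying Rab9 promoter–luciferase reporter, plated 1500 cells/well, compound added after 2 h and incubated 24 h at 37 °C; luciferase luminescence then read after 10 min with detection reagent.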
ELG1 DNA repair: qHTS screen for small molecules that inhibit ELG1-dependent DNA repair in human embryonic kidney (HEK293T) cells expressing luciferase-tagged ELG1. HEK293T ELG1-luciferase reporter, luminescence, 16 h; DNA damage induced by 5-fluorouridine. Potency, µM (doses to about 46.1 µM), for the others: at the top dose activity change, negative = inhibition, usual class: inhibitors. 2.3% of 330,000 active. AID 504467, 2011; also: % is scaled to controls: 0 for no effect and ±100 for the full control effect; nearly all actives have a fitted effect of over 55% in size
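Step one: seed 2,000 cells per well. Step two: pin-transfer compound or DMSO alongside 5-fluorouridine. Step three: incubate 16 hr, 37 °C, 5% CO2. Step four: add ONE-Glo, wait 30 min, read luminescence.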
NPC1 promoter act: qHTS Assay for NPC1 Promoter Activators; Huh7 NPC1 promoter luciferase reporter, 24 h; Potency, µM (highest dose often 9.22 µM), for the others: top-dose activation, actives largely listed as activators; 2.4% of 320,000 active; AID 485313, 2010; also: % of control where 0% means no effect; nearly all actives have a fitted effect of over 60% in size
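Quantitative HTS used a cell-based reporter: Huh7 cells stably bearing the NPC1 promoter upstream of luciferase were treated with compounds for 24 h, and promoter activation was read as luminescence.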
ELG1 genotox: qHTS screen for small molecules that induce genotoxicity in human embryonic kidney (HEK293T) cells expressing luciferase-tagged ELG1; Potency, µM (highest dose often 46 µM), without a hit: top-dose activity change, positive = activation, usual class: activators; HEK293T ELG1-luciferase reporter, luminescence, 16 h; 1.3% of 330,000 active; AID 504466, 2011; also: % of control where 0% means no effect; nearly all actives have a fitted effect of over 60% in size
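Genotoxic stress is detected as increased luminescence from luciferase-tagged ELG1 in HEK293T cells, measured with ONE-Glo after a 16 hr treatment at 37 °C.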
SMN2 splice enh: qHTS Assay for Enhancers of SMN2 Splice Variant Expression | 2.8% of 210,000 active | HEK293 SMN2-luciferase splicing reporter, luminescence, 30-36 h | Potency, µM (series often up to 46.1 µM), for inactives: top-dose activity change, positive = activation, actives largely listed as activators; also: % of control where 0% means no effect; nearly all actives have a fitted effect of over 55% in size
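HEK293 cells carry an SMN2 […]–luciferase reporter in which exon 7 inclusion puts luciferase in frame. Cells were plated 10-12 h before compound addition, then incubated 30-36 h at 37C. ONE-Glo luminescence was read; sodium butyrate at 4.5 mM final served as control.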
FLuc counter: qHTS profiling assay for firefly luciferase inhibitor/activator using purifed enzyme and Km concentrations of substrates (counterscreen for miR-21 project). Luciferin 4-monooxygenase (Photinus pyralis), P08659. purified FLuc, Km substrates, luminescence inhibition. Potency, µM (titrated, usually from 57.5 µM), for inactives: top-dose activity change, negative = inhibition, actives largely listed as inhibitors. 6.9% of 360,000 active;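 also: plate controls were vehicle for no effect and reference inhibitor for full effect; nearly all actives have a fitted effect of over 55% in size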
Target sequence (P08659 whole entry, looked up): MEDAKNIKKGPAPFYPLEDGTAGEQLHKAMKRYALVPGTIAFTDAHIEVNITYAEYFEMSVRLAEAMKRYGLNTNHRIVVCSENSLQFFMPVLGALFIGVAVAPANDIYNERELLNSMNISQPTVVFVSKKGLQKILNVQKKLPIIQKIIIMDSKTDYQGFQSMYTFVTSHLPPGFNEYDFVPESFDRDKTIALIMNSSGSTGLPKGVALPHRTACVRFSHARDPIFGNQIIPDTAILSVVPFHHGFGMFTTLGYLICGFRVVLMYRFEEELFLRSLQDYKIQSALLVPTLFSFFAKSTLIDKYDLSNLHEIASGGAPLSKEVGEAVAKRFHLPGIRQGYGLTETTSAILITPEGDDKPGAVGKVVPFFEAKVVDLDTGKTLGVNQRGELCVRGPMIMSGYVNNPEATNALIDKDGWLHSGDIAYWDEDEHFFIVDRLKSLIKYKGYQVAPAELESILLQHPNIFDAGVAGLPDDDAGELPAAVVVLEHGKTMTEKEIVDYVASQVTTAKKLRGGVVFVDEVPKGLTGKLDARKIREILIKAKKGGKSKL
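Biochemical qHTS of compounds, final roughly 60 µM downward over six points, against 10 nM purified firefly luciferase using Km concentrations of substrates (10 uM D-luciferin, 10 uM ATP) in Tris acetate pH 7.5 buffer; luminescence output.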
* hit, by the source's call. The list is not random: actives were taken first. Their share in the collection is about 9.2%. Calls follow the shape of the dose curve; as a rule, active = well fitted curve in the direction sought with a large enough effect; inconclusive = small, poorly fitted or top-dose-only effect, or another doubt; inactive = no such curve, though single readings can be large; an effect the other way counts as inactive or inconclusive. Potency is read from the fitted curve at half-maximal effect.

What do the screens show for `Clc1ccc(CSc2ccc(-c3cccs3)nn2)cc1`?
FLuc counter: 0%

What do the screens show for `COc1ccc(Nc2nc(NCc3ccco3)nc(N/N=C/c3ccc(O)cc3)n2)cc1`?
Rab9 prom act: 1%; ELG1 DNA repair: inconclusive; NPC1 promoter act: -1%; ELG1 genotox: -7%; FLuc counter: 15µM*

What do the screens show for `CCN(c1ccc(C)cc1C)S(=O)(=O)c1nnc(NC(=O)C(C)(C)C)s1`?
Rab9 prom act: 1%; ELG1 DNA repair: -3%; NPC1 promoter act: 0%; ELG1 genotox: -6%; FLuc counter: -2%

Results for CCOc1ccccc1NC(=O)C(NCCN(C)C)c1ccccc1 (configuration not stated) ?
Rab9 prom act: -4%; ELG1 DNA repair: -5%; NPC1 promoter act: -4%; ELG1 genotox: -2%; SMN2 splice enh: 0%; FLuc counter: -2%

Results for CC1CCC(=NNC(=O)Cc2ccccc2)CC1 (configuration not stated) ?
Rab9 prom act: 5%; ELG1 DNA repair: 1%; NPC1 promoter act: 2%; ELG1 genotox: 1%; SMN2 splice enh: 8%; FLuc counter: 2%

What do the screens show for `O=C(O)CCC(=O)c1ccc2c(c1)OCCCO2`?
Rab9 prom act: 3%; ELG1 DNA repair: 10%; NPC1 promoter act: -7%; ELG1 genotox: 5%; SMN2 splice enh: 15%; FLuc counter: -3%

What do the screens show for `O=C(CSc1ccccn1)N/N=C/c1cc([N+](=O)[O-])ccc1O`?
Rab9 prom act: -3%; ELG1 DNA repair: 16µM*; NPC1 promoter act: -2%; ELG1 genotox: 7%; FLuc counter: -5%

What do the screens show for `Cc1cccc(C2=NC(C(F)(F)F)(C(F)(F)F)c3c(n(-c4ccc(F)cc4)c(=O)[nH]c3=O)N2)c1`?
Rab9 prom act: -18%; ELG1 DNA repair: 9.2µM*; NPC1 promoter act: -9%; ELG1 genotox: -11%; SMN2 splice enh: -69%; FLuc counter: -2%

Results for O=C(O)c1cccc(NC(=S)NC(=O)c2ccc3ccccc3c2)c1 ?
Rab9 prom act: inconclusive; ELG1 DNA repair: inconclusive; NPC1 promoter act: inconclusive; ELG1 genotox: inconclusive; FLuc counter: 1.3µM*

How did Nc1nc(NC(=O)c2ccccc2Cl)nn1-c1ccccc1 do in these assays?
Rab9 prom act: 22%; ELG1 DNA repair: inconclusive; NPC1 promoter act: 2%; ELG1 genotox: 5%; FLuc counter: -19%

What do the screens show for `COc1cc(/C=C2/C(=O)NN(c3ccccc3)C2=O)cc(Br)c1O`?
Rab9 prom act: -2%; ELG1 DNA repair: 5%; NPC1 promoter act: -4%; ELG1 genotox: 10%; FLuc counter: 17µM*

Results for CC(=O)Nc1ccc(/C(C)=N/NC(=O)c2ccc(CN3CCOCC3)cc2)cc1 ?
Rab9 prom act: -5%; ELG1 DNA repair: 3%; NPC1 promoter act: -3%; ELG1 genotox: 1%; SMN2 splice enh: -43%; FLuc counter: 0%

Results for CN(C)c1ccc(C(CNS(=O)(=O)c2ccccc2)N2CCc3ccccc32)cc1 (configuration not stated) ?
FLuc counter: 0%

Results for O=C(Nc1ccc(F)cc1)c1cccc(N2C(=O)C3C4C=CC(C5CC45)C3C2=O)c1 (configuration not stated) ?
Rab9 prom act: -8%; ELG1 DNA repair: 16µM*; NPC1 promoter act: -5%; ELG1 genotox: -19%; FLuc counter: -7%

What do the screens show for `Cc1cc(C(=O)COC(=O)c2nccnc2N)c(C)n1C`?
Rab9 prom act: 0.5µM*; ELG1 DNA repair: inconclusive; NPC1 promoter act: 3.2µM*; ELG1 genotox: 6.5µM*; SMN2 splice enh: 11µM*; FLuc counter: 9.5µM*

Results for Nc1ccccc1C(=O)/C=C/c1ccc2c(c1)OCO2 ?
Rab9 prom act: 3.2µM*; ELG1 DNA repair: inconclusive; NPC1 promoter act: 3.2µM*; ELG1 genotox: inconclusive; SMN2 splice enh: inconclusive; FLuc counter: 3.4µM*

How did C/C(CC(=O)Nc1cc(Cl)ccc1Cl)=N\NC(=O)COc1cccc(C)c1 do in these assays?
Rab9 prom act: 4%; ELG1 DNA repair: 0%; NPC1 promoter act: 2%; ELG1 genotox: 5%; FLuc counter: 0%

What do the screens show for `O=C(CCNC(=O)c1ccc(Br)cc1)Nc1nccs1`?
Rab9 prom act: 12%; ELG1 DNA repair: 13%; NPC1 promoter act: 1%; ELG1 genotox: 1%; SMN2 splice enh: -5%; FLuc counter: -16%

How did Cc1ccc(-n2nc3cc(C)c(N)cc3n2)cc1 do in these assays?
Rab9 prom act: 1.1µM*; ELG1 DNA repair: inconclusive; NPC1 promoter act: 4µM*; ELG1 genotox: inconclusive; SMN2 splice enh: 1.4µM*; FLuc counter: 0.27µM*

What do the screens show for `O=C(/C=C/c1ccco1)Nc1cc(Cl)ccc1C(=O)O`?
Rab9 prom act: -4%; ELG1 DNA repair: 21%; NPC1 promoter act: 3%; ELG1 genotox: 1%; SMN2 splice enh: 3%; FLuc counter: 19µM*

What do the screens show for `O=C(Nc1ccc(NC(=O)C2CC2)cn1)c1ccccc1Cl`?
Rab9 prom act: 28%; ELG1 DNA repair: inconclusive; NPC1 promoter act: 27%; ELG1 genotox: inconclusive; SMN2 splice enh: 25µM*; FLuc counter: inconclusive

How did COC(C/C=C/[C@@H](O)COCc1ccccc1)OC do in these assays?
Rab9 prom act: 1%; ELG1 DNA repair: -1%; NPC1 promoter act: 1%; ELG1 genotox: 4%; FLuc counter: 3%

How did Cc1ccc(NC(=O)C(=O)NCC(c2ccc3c(c2)OCO3)N2CCOCC2)cc1C (configuration not stated) do in these assays?
FLuc counter: 1%

What do the screens show for `COc1ccc(-n2nc(C(=O)NCC(=O)N3CCN(Cc4ccccc4)CC3)c3ccccc3c2=O)c(OC)c1`?
Rab9 prom act: 0%; ELG1 DNA repair: 5%; NPC1 promoter act: 0%; ELG1 genotox: 1%; FLuc counter: inconclusive

How did C=CCOC(=O)C(=O)/C=C/c1csc2ccccc12 do in these assays?
Rab9 prom act: 1%; ELG1 DNA repair: inconclusive; NPC1 promoter act: -1%; ELG1 genotox: inconclusive; FLuc counter: 27µM*

What do the screens show for `Cc1c(Cl)cccc1NC(=O)c1ncoc1-c1ccco1`?
FLuc counter: -2%
